# Source: PubChem (several laboratories)
# CYP2C9 act = CYP2C9 (human) activation. P11712. recombinant CYP2C9, luciferin-H conversion, luminescence; stronger effect = higher value; factor 1 = untreated enzyme, 0 = blocked. activation factor at 5 µM. 1.4% of 96,000 active;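 active means activation factor of 2 or more for CYP2C9 at a 5 µM dose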;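 further: 0 = sulfaphenazole-blocked wells and 1 = vehicle-only wells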
# CYP2C19 act = activators of human cytochrome P450 2C19; P33261; recombinant CYP2C19, luciferin-H EGE luminescence; stronger effect = higher value; 0 = fully inhibited enzyme, 1 = untreated enzyme; activation factor at 5 µM; 96,000 tested, under 10 active;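 active means activation factor of at least 2 at 5 µM in the primary screen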;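 further: 0 = wells with 2.5 mM tranylcypromine and 1 = vehicle-only wells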
# Target sequence (P33261 whole entry, looked up): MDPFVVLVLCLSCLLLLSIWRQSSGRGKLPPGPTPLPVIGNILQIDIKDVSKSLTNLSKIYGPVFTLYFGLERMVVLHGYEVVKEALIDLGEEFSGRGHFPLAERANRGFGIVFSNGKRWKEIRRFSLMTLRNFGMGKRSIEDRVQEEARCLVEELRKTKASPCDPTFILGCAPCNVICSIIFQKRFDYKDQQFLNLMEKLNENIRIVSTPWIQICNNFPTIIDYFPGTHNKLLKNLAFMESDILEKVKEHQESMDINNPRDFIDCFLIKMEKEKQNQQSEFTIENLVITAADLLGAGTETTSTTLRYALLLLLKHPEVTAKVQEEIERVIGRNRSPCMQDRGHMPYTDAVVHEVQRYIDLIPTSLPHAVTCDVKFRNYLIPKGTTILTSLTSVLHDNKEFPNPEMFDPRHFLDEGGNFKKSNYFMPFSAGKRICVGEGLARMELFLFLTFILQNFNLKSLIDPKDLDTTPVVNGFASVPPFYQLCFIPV
# MRP reversal = reverses drug resistance mediated by MRP. AID 602. H69AR cells + 2 uM doxorubicin, CellTiter-Glo, 72 h. 0.04% of 85,000 active. differential viability (reversal), % at 10 µM;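 active means viability drop by adding the cancer drug above about 55%, with treated viability meeting a 40% cutoff, limit read from the data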;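 further: viability without doxorubicin minus viability with 2 µM doxorubicin for each compound; larger differential means the compound sensitizes cells more to doxorubicin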
# CYP2C19 inh = inhibitors of human CYP2C19 | inhibition, % at 5 µM | CYP2C19 Supersomes, luciferin-H EGE luminescence, 30 min | 21% of 96,000 active | P33261 | AID 778;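 active means CYP2C19 inhibition above a set limit at 5 µM in the primary screen, cut at about 50% in these data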;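 further: plate controls were negative control wells for no effect and 2.5 mM tranylcypromine positive control for full effect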
# MRP1 act = MRP-1 activation; 0.61% of 140,000 active; H69AR cells + doxorubicin, viability rescue, CellTiter-Glo; viability increase, % at 10 µM;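 active means viability gain under doxorubicin at or above a set limit, the compound median plus 3 SD, cut at about 4.7% in these data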;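 further: MRP-1 overexpressing cells given doxorubicin 25 µM after compound pretreatment; 18-22 h compound pretreatment then 72 h with doxorubicin before readout; 0% = doxorubicin-only wells and 100% = vehicle-treated cells without doxorubicin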
# CYP2C9 inh = blocks human cytochrome P450 2C9. P11712. CYP2C9 Supersomes, luciferin-H conversion, luminescence. inhibition, % at 5 µM. 20% of 96,000 active. AID 777;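 active means blocking of liver enzyme CYP2C9 beyond about 50% at 5 µM, limit read from the data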
# * = called active by the depositor; nt = no result shown. Sampled rows, rich in hits. Any-hit rate of the full collection: about 21%.
SMILES,CYP2C9 act,CYP2C19 act,MRP reversal,CYP2C19 inh,MRP1 act,CYP2C9 inh
COc1ccc(NC(=O)N2c3ccc(OC)cc3C(C)=CC2(C)C)cc1,nt,nt,nt,nt,-3,nt
CCn1cnc2sc(C(=O)N(Cc3ccc(N(C)C)cc3)Cc3ccco3)c(C)c2c1=O,0,0.1,4,88*,1,98*
Cc1ccc(S(=O)(=O)c2c(COC(=O)c3ccc(Cl)cc3)c(-c3ccccc3)nn2C)cc1,0.5,0.3,-1,67*,0,52*
O=C(O)CCC(=O)Nc1ccc(Br)cn1,1,0.5,9,50*,-1,2
COc1ccc(C(=O)Oc2cccc(/C=N/NC(N)=S)c2)cc1,nt,nt,nt,nt,-1,nt
CC1(C)NC(=O)N(CCCCOc2ccc(Br)cc2Cl)C1=O,0.3,0,1,99*,-4,66*
O=C(CN(Cc1ccc(F)cc1)C(=O)C1CSC(=O)C1)NC1CCCCC1 (centres undefined),0.9,0.6,nt,40,-1,11
COc1ccc(S(=O)(=O)N2CCC(C(=O)c3ccc4c(c3)OCCO4)CC2)cc1,nt,nt,10,nt,-3,nt
CCc1cc2c(NCC(=O)O)ncnc2s1,1.1,1.1,-2,-7,0,-10
Cc1cc(C(=O)NCCN2C(=O)S/C(=C\c3cccs3)C2=O)ccc1[N+](=O)[O-],nt,nt,nt,nt,-1,nt
Cc1ccc(NC(=O)NC2=N/C(=C(/C#N)C(=O)N3CCCC3)c3ccccc32)cc1,0,0.1,-18,89*,nt,98*
Cc1cc(C)c2c(=O)n(CC(=O)NCCCN3CCOCC3)sc2n1,0.2,0.7,4,33,-4,81*
CC(C)CCn1cnc2c(cnn2-c2ccc(Cl)cc2)c1=O,0.3,0.7,3,32,1,71*
O=C(CSCC(=O)N1CCN(c2ccccc2)CC1)Nc1nc(-c2ccc(Cl)s2)cs1,0.4,1,-5,-2,-4,61*
COc1ccccc1NC(CC(=O)c1ccccc1)C(=O)OCC(=O)c1ccc(F)cc1 (centres undefined),nt,nt,nt,nt,1,nt
CC(=O)N1CCC(N(CCN2CCOCC2)C(=S)Nc2c(C)cccc2C)CC1,nt,nt,nt,nt,-2,nt
CCOc1ccc(Nc2nc(Cc3nnc(SCC(=O)NCc4ccco4)n3CC)cs2)cc1,0.4,0.7,-7,35,-5,55*
CCOc1cc2c(C#N)c(N3CCNCC3)nc(N)c2c(N)n1,0.5,0.8,nt,23,-3,49
Cc1ccc(NC(=O)COC(=O)c2cc(C)nc3ccccc23)c([N+](=O)[O-])c1,nt,nt,nt,nt,-5,nt
COc1ccc(CCNc2c(N)n(Cc3ccccc3)c(=O)[nH]c2=O)cc1OC,0.6,0.8,-4,22,-1,43
CC(C)CC(=O)NC(=S)Nc1ccc(N2CCOCC2)cc1,nt,nt,nt,nt,-2,nt
O=C(CSc1c[nH]c2ccccc12)N1CCOCC1,0.9,0.2,-9,84*,-3,10
COc1ccc2nc(N3CCC(C)CC3)c(C#N)cc2c1,0.9,0.8,-10,15,3,12
CCOC(=O)c1c(C)[nH]c(C(=O)COC(=O)CNC(=O)c2ccc(Cl)cc2Cl)c1C,nt,nt,nt,nt,0,nt
CN(C)C(=O)CSc1nc(SCC(=O)N(C)C)n(-c2ccccc2)n1,1,0.9,8,8,-3,2
SMILES,CYP2C9 act,CYP2C19 act,MRP reversal,CYP2C19 inh,MRP1 act,CYP2C9 inh
CC(=O)c1ccc(OC(=O)N(c2ccccc2)c2ccccc2)cc1,0.3,0.4,3,56*,-1,70*
O=C(NC(Cc1ccccc1)C(=O)O)c1ccc(S(=O)(=O)N2CCCC2)cc1 (centres undefined),0.9,1.1,0,-13,0,14
COc1cc(C)ccc1NC(=O)c1ccc(S(=O)(=O)N2CCOCC2)cc1,2.9*,1.1,-1,-6,-2,-189
Cc1cc(NC(=O)c2cn(C3CCCCC3)c(=O)c3c2c2ccccc2n3C)no1,0.2,0.4,-11,60*,-2,84*
O=C(Nc1ccc(Cl)cn1)C1CCCN1S(=O)(=O)c1ccccc1 (centres undefined),0.2,0.8,4,22,-1,80*
c1ccc2[nH]c(CSc3ncnc4c3oc3ccccc34)nc2c1,0,0.3,-9,69*,-4,97*
CC(Oc1ccc(Cl)cc1Cl)C(=O)NNC(=O)C(=O)N1CCCCC1 (centres undefined),nt,nt,nt,nt,-3,nt
COc1cccc(NC(=O)CN2CCN(c3ccc(F)cc3)CC2)c1,0.7,0.8,-21,15,-1,33
C=CCn1c(CNC(=O)c2cccs2)nnc1SCC(=O)c1ccc(Br)cc1,0.4,0.5,-6,46,1,61*
CCOc1ccccc1-c1nnc(SCC(=O)NC2CC3CCC2C3)n1CC (centres undefined),0.5,0.2,6,77*,-1,47
O=C(NCCc1ccccc1F)C1CCCN1S(=O)(=O)c1ccccc1 (centres undefined),0.7,0.2,11,79*,-3,26
COc1ccc(NC(=S)NNC(=O)c2ccccc2OC(F)F)cc1,0.5,0.7,nt,31,-2,54*
CCCCN(C(=N)N1CCCCC1)c1nc(C)c([N+](=O)[O-])c(=O)[nH]1,nt,nt,nt,nt,2,nt
CC1CCN(C(=O)Cn2cc3c(n2)CCCC3)CC1,0.9,0.4,13,55*,-1,15
CN1CCN(c2ccccc2NC(=O)c2ccc(-c3ccccc3)cc2)CC1,0.3,0.1,-13,94*,-6,70*
COc1ccc(OCC(=O)NNc2c3ccccc3nc3ccccc23)cc1,2.3*,1,nt,0,-1,-134
CCCNC(=O)COC(=O)c1cc2c(=O)n3ccccc3nc2s1,nt,nt,nt,nt,-1,nt
CCOc1cccc(C(=O)Nc2ccc3oc(Cc4ccc(Cl)cc4)nc3c2)c1,0.4,0.5,-37,47,-1,58*
COc1ccccc1C1C=C(c2ccc(C)cc2)Nc2nnnn21 (centres undefined),0.3,0.1,-22,85*,-1,71*
O=C(O)c1ccc(NS(=O)(=O)c2ccc(Cl)cc2)cc1,1.1,1,12,-2,-3,-7
O=C1/C(=C/c2ccccc2)CSc2sccc21,0.6,0.5,13,55*,1,40
COC(=O)N/N=C/c1c(C)cc(C)cc1C,nt,nt,nt,nt,0,nt
Cc1cccc(C)c1NC(=O)C/C(N)=N/O,0.9,0.9,nt,13,-1,11
CC(=O)SC(C)CC(=O)Nc1ccccc1 (centres undefined),0.8,0.3,6,71*,1,21
N#Cc1c(N)n[nH]c1CCCN,0.9,1.1,nt,-10,0,14
